Source: PubChem (National Center for Advancing Translational Sciences (NCATS))
HT1080 IDH1KD tx: qHTS for induction of synthetic lethality in tumor cells producing 2HG: qHTS for the HT-1080-IDH1KD cell line; HT-1080 IDH1 knockdown viability, ATP luminescence, 48 h; Potency, µM (doses to about 46.1 µM), for the others: at the highest dose activity, negative = toxicity, hits mostly cytotoxic; actives 2% (n = 360,000); AID 686971, 2013;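 also: potency is read from the fitted curve at half-maximal effect; 0% = DMSO wells and -100% = cell-free medium wells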
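Using the IDH1-knockdown HT-1080 line run in the same batch and compound series as the NT line, viability after 48 h at 37 °C was determined by CellTiter-Glo luminescence and expressed as % activity.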
HT1080-NT tox: qHTS for induction of synthetic lethality in tumor cells producing 2HG: qHTS for the HT-1080-NT fibrosarcoma cell line; HT-1080-NT fibrosarcoma viability, CellTiter-Glo ATP luminescence, 48 h; Potency, µM (series often up to 46.1 µM), inactives show top-dose activity, negative = less viability, actives largely listed as cytotoxic; actives 1.6% (n = 360,000);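 also: NT is the 2HG producing partner of a matched IDH1 knockdown line; potency is read from the fitted curve at half-maximal effect; 0% = DMSO-treated cells and -100% = media-only wells without cells; nearly all actives have a fitted effect of over 55% in size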
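Viability of the 2HG-overproducing fibrosarcoma line after 48 hours of compound exposure at 37 degrees C was determined by luminescence with CellTiter-Glo, and concentration-effect curves were then fitted and categorized.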
uPA surface inh: qHTS for Inhibitors of Cell Surface uPA Generation; cell surface uPA generation assay, qHTS; Potency, µM (titrated, usually from 38.3 µM), for the others: at the highest dose activity change, negative = inhibition, usual class: inhibitors; actives 0.31% (n = 330,000); AID 540303, 2011; active = well fitted inhibition curve with a large enough effect; inconclusive = small, poorly fitted or top-dose-only effect; inactive = no such curve, though single readings can be large or run the other way; tested in mouse RAW 264.7 cells; also: potency is read from the fitted curve at half-maximal effect; nearly all actives have a fitted effect of over 55% in size
TDP1 cell CPT: qHTS for Inhibitors of human tyrosyl-DNA phosphodiesterase 1 (TDP1): qHTS in cells in presence of CPT. chicken DT40 Tdp1-/-;hTDP1 cells + 20 nM CPT, ATP luminescence, 48 h. Potency, µM (highest dose often 46.2 µM), inactives show at the highest dose activity change, negative = growth inhibition, usual class: inhibitors. actives 12% (n = 420,000); also: potency is read from the fitted curve at half-maximal effect; nearly all actives have a fitted effect of over 55% in size
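Cell growth measured by CellTiter-Glo luminescence after a minimum 48 h, 37 C compound exposure with 20 nM CPT in Tdp1-knockout DT40 cells stably expressing hTDP1, seeded 400/well; qHTS titration format.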
IL1B secr inh: qHTS for Inhibitors of Inflammasome Signaling: IL-1-beta AlphaLISA Primary Screen | activity change, % at 57.5 µM | THP-1 LPS/ATP IL-1B secretion, AlphaLISA, 16 h; active compounds read low | actives 4.7% (n = 360,000); in the data active = activity change below about -50%; inconclusive = mostly about -30% to -49%
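Secreted IL-1B measured by AlphaLISA bead assay after 16 h compound exposure of THP-1 cells; compounds (final up to 57.5 uM) added 1 h before LPS (250 ng/mL) and ATP (1.25 mM) stimulation; lower signal means less secretion.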
TDP1 cell noCPT: qHTS for Inhibitors of human tyrosyl-DNA phosphodiesterase 1 (TDP1): qHTS in cells in absence of CPT; DT40 Tdp1-/- hTDP1 cells, no CPT, ATP luminescence, 48 h; Potency, µM (top dose mostly 46.2 µM), inactives show at the top dose activity change, negative = growth inhibition, most hits filed as inhibitors; actives 15% (n = 420,000); AID 686978, 2013; also: potency is read from the fitted curve at half-maximal effect; nearly all actives have a fitted effect of over 55% in size
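Chicken DT40 Tdp1-/- cells stably complemented with human TDP1 were seeded at 400 cells/well with DMSO in place of 20 nM camptothecin. After compound pinning, cells grew at least 48 hr at 37 °C; viability read by CellTiter-Glo luminescence.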
* = called active by the depositor; ? = inconclusive; · = no result shown; [ ] = remark or other dose. Most compounds without a hit are left out; they make up all but 19% or so of the library. Unless noted, calls follow the shape of the dose curve; as a rule, active = well fitted curve in the direction sought with a large enough effect; inconclusive = small, poorly fitted or top-dose-only effect, or another doubt; inactive = no such curve, though single readings can be large; an effect the other way counts as inactive or inconclusive. Unless noted, % is scaled to controls: 0 for no effect and ±100 for the full control effect.

SMILES	HT1080 IDH1KD tx	HT1080-NT tox	uPA surface inh	TDP1 cell CPT	IL1B secr inh	TDP1 cell noCPT
CNc1nc(-c2ccccc2)nc(-c2ccccc2)c1C#N	20%	-8%	-8%	?	-2	-6%
COc1ccc(Nc2cc(C(=O)NCCCN3CCN(c4ccccc4F)CC3)c3ccccc3n2)c(OC)c1	·	·	·	?	·	16µM*
O=C(COC(=O)CN1C(=O)C2CC=CCC2C1=O)Nc1cccc([N+](=O)[O-])c1 (stereo not drawn)	7%	17%	·	-23%	12	-17%
CCOC(=O)C(=O)N(C)c1c(CC)nc2c(OCc3ccc(OC(F)F)cc3)cccn12	11%	9%	·	?	9	-46%
Cc1ccc(F)cc1C(=O)N1CCCC1(C)C(=O)NCC(C)C (stereo not drawn)	12%	?	·	0%	22	-10%
O=C(NCC1CCCO1)c1cccc(S(=O)(=O)N2CCCCC2)c1 (stereo not drawn)	1%	8%	-3%	-2%	0	-4%
Cc1cc(C(=O)OCC(=O)Nc2cc(S(=O)(=O)N3CCOCC3)ccc2Cl)c(C)o1	0%	-4%	3%	-5%	1	-24%
CN(C)Cc1ccccc1-c1cncnc1NCc1cccs1	·	·	·	1%	·	-11%
CCc1ccc2c(c1)C(c1ccc(N3CCOCC3)cc1)=NNC(c1ccncc1)=N2	-12%	-17%	2%	-15%	-3	-2%
CN(N=O)c1ccc2c(c1)Cc1ccccc1-2	·	·	·	-28%	·	?
OC1COCOC1C(O)C1OCOCC1O (stereo not drawn)	13%	21%	-2%	1%	-3	4%
CN1C(C(=O)N2CCc3ccccc3C2)=CC(c2ccc(F)cc2)=NS1(=O)=O	-1%	-17%	-21%	?	17	26µM*
COc1cccc(C(=O)Nc2cc(C)nn2-c2ccccc2)c1OC	-15%	-1%	-1%	?	1	23µM*
CCc1ccc(-n2c(=S)sc3c(=O)[nH]c(SCC(=O)NC4CCCCC4)nc32)cc1	-2%	5%	·	-9%	21	-2%
Cc1cc(C)cc(-n2ccnc2SCC(=O)Nc2ccc(C)cc2C)c1	·	·	·	16µM*	·	21µM*
COc1cccc(OC)c1C(=O)Nc1cc(C)nn1-c1nc2ccccc2[nH]1	0%	6%	·	16µM*	14	9.2µM*
COC(=O)c1ccccc1NC(=O)c1cc(-c2ccc(Cl)cc2)on1	·	·	·	-16%	·	-1%
COc1ccc(S(=O)(=O)n2ccc(C(C)Oc3ccc(-c4ccccc4)c(F)c3)n2)cc1 (stereo not drawn)	?	-16%	6%	26µM*	?	18µM*
Cc1noc(C)c1C(=O)OCC(=O)/C=C1/N(C)c2ccccc2C1(C)C	0%	6%	5%	?	29	12µM*
CCOc1ccc(CNC(=O)c2cc3cc(S(=O)(=O)N4CCCCC4)ccc3n2C)cc1	·	·	·	18µM*	·	16µM*
COc1ccc(C(=O)N/N=C(\c2ccccc2)c2ccccn2)cc1	?	?	12%	2.9µM*	-23	2.6µM*
CCCOc1ccc(N)cc1N	?	?	-15%	5.2µM*	?	4.1µM*
C#CC1(O)CCC2C3CCC4=C(CCC(=O)C4)C3CCC21C (stereo not drawn)	6%	-6%	-2%	?	7	?
CC(Oc1ccccc1)C(=O)Nc1nnc2n1CCS2 (stereo not drawn)	·	·	·	-15%	·	-4%
COC(=O)C[C@H]1C=C[C@H](NC(=O)c2ccccn2)[C@@H](CO)O1	19%	4%	·	-8%	10	-1%
SMILES	HT1080 IDH1KD tx	HT1080-NT tox	uPA surface inh	TDP1 cell CPT	IL1B secr inh	TDP1 cell noCPT
CCn1c(SCc2ccc(C(=O)Nc3nccs3)cc2)nnc1-c1ccc(N)cc1	-12%	1%	3%	-28%	-14	?
O=C(Nc1ccc(S(=O)(=O)N2C[C@@H]3C[C@@H](C2)c2cccc(=O)n2C3)cc1)c1ccc(F)cc1	0%	13%	-2%	0%	-7	2%
CC(=O)c1cc(NC(=O)c2ccc([N+](=O)[O-])cc2)c(=O)oc1C	18%	13%	-6%	?	-18	23µM*
Cc1cc(-c2ccc(/C=N/n3cnnc3)o2)c(C)c([N+](=O)[O-])c1	3%	9%	-5%	-29%	-71*	-13%
O=C(Nc1ccncc1)c1cc(S(=O)(=O)N2CCOCC2)ccc1Cl	7%	1%	10%	-11%	20	-24%
COc1cccc(/C=N/Nc2nccnc2Cl)c1O	?	?	-19%	3.3µM*	111	4.6µM*
CC(C)Oc1cccc(C(=O)C2CCCN(Cc3cccn3-c3cccnc3)C2)c1 (stereo not drawn)	-13%	-14%	?	?	?	13µM*
Cc1ccc(-c2nnc(Nc3ccc(Cl)cc3)c3ccccc23)cc1S(=O)(=O)NCC1CCCO1 (stereo not drawn)	·	·	·	?	·	21µM*
O=C(CCC(=O)c1ccccc1)Nc1ccc(F)c(Cl)c1	·	·	·	11%	·	3%
CC1=NOC(=O)/C1=C\c1ccc(-c2ccccc2Br)o1	?	-10%	?	6.5µM*	-96*	5.8µM*
CN(CC(=O)Nc1cccc(F)c1)C(=O)CN1C(=O)C2CCCCC2C1=O (stereo not drawn)	5%	-2%[9.24 µM]	-4%	-22%	-1	17%
